Hit rate of the full screen: of about 120,000 compounds, about 5,300 (4.4%) were called active. About 22% were inconclusive and are not listed. The sample as a whole holds a higher share of actives than the screen did. A number with no mark means an inactive call. Calls follow the shape of the dose curve; as a rule, active = well fitted inhibition curve with a large enough effect; inconclusive = small, poorly fitted or top-dose-only effect; inactive = no such curve, though single readings can be large or run the other way.
test: qHTS Primary assay for Inhibitors of Plasmodium falciparum Dd2 growth in vitro; also: nearly all actives have a fitted effect of over 65% in size;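 as to activity, negative = inhibition: plate controls were DMSO vehicle for no effect and reference drug for full effect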; conditions: P. falciparum Dd2 growth, SYBR Green, 72 h; series mostly up to 28.9 µM; activity, negative = inhibition: at the top concentration
Method in brief: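 Readout: SYBR Green fluorescence, 485 nm excitation, 535 nm emission, after ~16 h lysis at 37C. Before that, Dd2-infected red cells (2.5% hematocrit) grew 72 h with compound, 29 uM top final concentration.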
Potency is read from the fitted curve at half-maximal effect.

SMILES	activity, negative = inhibition	Potency	outcome
COc1cccc(CC(=O)N2CCC(N3C(=O)CCC3C(=O)NCc3ccccc3)CC2)c1 (stereo unspecified)	13.2%		
CN1CCCN(S(=O)(=O)c2cccs2)c2ccccc21			inactive
O=C1[C@H]2CN(Cc3ccccc3F)C[C@H]2C(=O)N1CCN1CCc2ccccc2C1		5.01 µM (active)	
Cc1ccccc1NC(=O)c1cc2cn(C(C)C)cc2s1		8.91 µM (active)	
COc1ccccc1CN1CCC(CNC(=O)c2cnn(-c3cccc(Cl)c3)c2C2CCN(C(=O)OC(C)(C)C)CC2)CC1		1.41 µM (active)	
O=C(NCc1ccncc1)C1CN(S(=O)(=O)c2cccnc2)CC12CCOCC2 (stereo unspecified)	16.7%		
O=[S+]([O-])(c1ccc(Br)cc1)c1nnn2c1nc(NC1CC1)c1ccccc12	-7.76%		
O=C(c1ccccc1)N1CCC2(CC1)C(=O)NCN2C(=O)CCCN1CCCC1	-16.4%		
Cc1ccc(C2(O)CCN(C(=O)c3ccccc3-c3nn[nH]n3)CC2)nc1	-10.1%		
O=C(NC1CC(=O)N(CCc2cccc(Cl)c2)C1)c1ccsc1 (stereo unspecified)	-3.9%		
Fc1ccc(-c2cc(NC3CCCC3)nc3[nH]ccc23)nc1	-12%		
CCc1ccc(C(=O)N2CCC(c3n[nH]c(=O)n3Cc3ccc(OC)cc3)CC2)cc1			inactive
Cc1ccsc1-c1[nH]nc2ncc(-c3ccccc3O)nc12			inactive [at 44.1 µM]
O=C1Cc2c(-c3ccc(Oc4ccccc4)cc3)n[nH]c2CN1CCc1ccncc1		11.2 µM (active)	
Cc1ccc(-c2cn3c(n2)sc2cc(C(=O)NCCCc4ccccc4)ccc23)cc1	-4.39%		
O=C1Nc2ccccc2CC12CCN2Cc1cncs1 (stereo unspecified)	-13% [at 44.1 µM]		
COCCN1CC[C@H]2CN(C(=O)Cc3ccc(OC)cc3)CC[C@H]2CC1=O	10.6% [at 44.1 µM]		
COc1ccccc1CNC(=O)CCn1c(=O)c2ccccc2n(CC(=O)Nc2cccc(Cl)c2)c1=O			inactive
Cc1ccccc1C(=O)NCc1cccnc1Oc1cccc(C(F)(F)F)c1	-19.3%		
COCCN1CCC(N2CCN(C(=O)c3cc(F)cc(F)c3)CC2)C1=O (stereo unspecified)	5.06%		
CCCS(=O)(=O)N1CC[C@H]2C(=O)NCCCCCCN(Cc3ccncc3)[C@@H]2C1	23%		
COCCNC(=O)C1c2ccccc2C(=O)N(C2CCCC2)C12CCCCC2 (stereo unspecified)	-4.12%		
CC(C)C(=O)N1CCC(OC2CCN(Cc3ccccc3)CC2)CC1			inactive
Cc1cnc(C(=O)N(C)C2CCc3nnc(C)n3CC2)cn1 (stereo unspecified)	25.9%		
CCOC(=O)c1c(C)[nH]c(CCC(=O)Nc2ccc(OC)c(OC)c2)c1C			inactive
CC(C)c1noc(-c2cccn3c(CNC(=O)c4ccc(C(C)(C)C)cc4)nnc23)n1	-0.267%		

SMILES	activity, negative = inhibition	Potency	outcome
COCCNC(=O)C[C@@H]1C[C@H]2O[C@H](CNC(=O)Nc3cccc(Cl)c3)[C@@H](O)[C@H]2O1	20.7% [at 44.1 µM]		
O=C(CCCc1ccccc1)N1CCCC(c2nc(C3CCOCC3)no2)C1 (stereo unspecified)	-17.4%		
CCC(C)N1CCN(C(=O)CCc2ccc3c(c2)CN(C(=O)C2CC2)CCO3)CC1 (stereo unspecified)			inactive
Cc1ccc2nc3n(c2c1)[C@@H](CNC(=O)c1ccc(C#N)cc1)COC3			inactive [at 44.1 µM]
Cc1nc2c(c(C)nn2-c2ccccc2)c(C)c1CCC(=O)NCCc1ccc(Cl)cc1	22.1%		
CCOC(=O)C1CCCN(C(=O)Cc2ccc(N(Cc3cccc(F)c3)C(=O)c3ccco3)cc2)C1 (stereo unspecified)		3.98 µM (active)	
COc1cccc(C(=O)N2CCC(Oc3ccc(C(=O)N4CCOCC4)cn3)CC2)c1			inactive
Cc1ccc(C(=O)CC2(O)C(=O)N(CCc3ccccc3)c3ccc(Br)cc32)cc1 (stereo unspecified)		10 µM (active)	
CCC(C)NC(=O)Cc1csc2nc(C)c(-c3cc(C)n(-c4ccc(C(C)C)cc4)n3)c(=O)n12 (stereo unspecified)	-19%		
C[C@]1(CO)C2CC[C@@H](O)[C@@H](CC(=O)N3CC[C@@H](O)C3)[C@]2(C)CC[C@H]1OC(=O)Nc1ccc(Oc2ccccc2)cc1 (stereo partly specified)	-6.06%		
CSc1nccc(N2CCC(c3nccn3Cc3cccnc3)CC2)n1	-28.9%		
COc1cc(NC(=O)NCC2CCN(Cc3ccc(C)cc3)CC2)cc(OC)c1OC	-19.3%		
CCOc1ccccc1CNC(=O)c1ccc(-n2c(C)cc3c2CCC(C)C3)cc1 (stereo unspecified)		12.6 µM (active)	
COc1ccccc1OCCNC(=O)CCc1cc2cc(C)ccc2[nH]c1=O	-7.04%		
Cc1cc(C)n(CC(=O)N2CC[C@@H]3CN(S(C)(=O)=O)[C@@H]3C2)n1	25.9%		
CC(C)=CCC1(CO)CCCN(Cc2ccccc2OCCO)C1 (stereo unspecified)		12.6 µM (active)	
Cc1nn(Cc2ccccc2)c(C)c1[C@@H]1C=C[C@@H](NC(=O)NC2CCCCC2)C1			inactive [at 44.1 µM]
Cc1oc(-c2cccc(Oc3ccccc3)c2)nc1CN1CCOC(CCN)C1 (stereo unspecified)		7.08 µM (active)	
O=C(c1ccccc1-n1cccn1)N1CCc2c(nc[nH]c2=O)C1	-3.13%		
CCn1ncc(C(=O)N2CC[C@@H]3CN(S(C)(=O)=O)[C@@H]3C2)c1C	16.8%		
Cc1ccc2oc3c(c(=O)c2c1)C(c1ccc([N+](=O)[O-])cc1)N(CCCN1CCOCC1)C3=O (stereo unspecified)		10 µM (active)	
O=C(NCc1ccco1)C1CCCN(c2cnn(Cc3ccccc3)c(=O)c2)C1 (stereo unspecified)	-3.07%		
COc1ccc(CCC(=O)NCc2ccc3c(c2)CCN3C(=O)c2ccc(F)cc2)cc1		4.47 µM (active)	
CSc1ccc(C2c3c(oc4ccccc4c3=O)C(=O)N2CCCN2CCOCC2)cc1 (stereo unspecified)	-11%		
Cc1cnc(C)c(N2CCN(C(=O)[C@H]3CC[C@@H](N)C3)CC2)n1	-12.3%		
